FH mod: Identification of activators of human fumarate hydratase by quantitative high-throughput screening. 0.22% of 54,000 active. Potency, µM (top dose mostly 79.9 µM), inactives show at the highest dose activity change, negative = inhibition, usual class: inhibitors. FH coupled MDH/diaphorase resazurin fluorescence, 15 min; note: % is set by controls: 0 for no effect and ±100 for the full control effect; the screen sought activators but most active calls are inhibition curves; nearly all actives have a fitted effect of over 45% in size
HTT prom inh: inhibits huntingtin promoter activity. Potency, µM (top dose mostly 57.5 µM), inactives show at the top dose activity change, negative = inhibition, hits mostly inhibitors. HEK293 HTT promoter firefly luciferase reporter, 24 h. AID 1508623. 0.93% of 48,000 active; note: nearly all actives have a fitted effect of over 50% in size
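Firefly luciferase signal from promoter-reporter HEK293 cells was scaled between vehicle (0%) and zero RLU (-100%). Compounds were tested at final concentrations of up to 57.5 uM over 24 h at 37 degrees C. PTC124 at 50 uM final served as control inhibitor.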
HTT-AS act: activates huntingtin-antisense promoter activity. AID 1508624. 0.24% of 48,000 active. HEK293 HTT-AS promoter firefly luciferase reporter, 24 h; response scale: percent change from vehicle, -100% = no light. Potency, µM (highest dose often 57.5 µM), inactives show at the top dose activity change, positive = activation, most hits filed as activators; note: nearly all actives have a fitted effect of over 55% in size
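Quantitative HTS used concentration series of up to 57.5 uM final on HEK293 luciferase reporter cells, 24 h at 37 degrees C. Readout was Dual-Glo firefly luminescence.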
GALC G270D up: raises human GALC G270D mutant activity in cells; AID 1159614; P54803; 0.1% of 45,000 active; Potency, µM (doses to about 57.5 µM), usual class: activators; 145M-Twi-hGALC-G270D cells (Twitcher mouse brain line with human GALC G270D), HMU-beta-Gal fluorescence, 48 h; note: 0% is about no effect; nearly all actives have a fitted effect of over 65% in size
Target sequence (P54803 whole entry G286D): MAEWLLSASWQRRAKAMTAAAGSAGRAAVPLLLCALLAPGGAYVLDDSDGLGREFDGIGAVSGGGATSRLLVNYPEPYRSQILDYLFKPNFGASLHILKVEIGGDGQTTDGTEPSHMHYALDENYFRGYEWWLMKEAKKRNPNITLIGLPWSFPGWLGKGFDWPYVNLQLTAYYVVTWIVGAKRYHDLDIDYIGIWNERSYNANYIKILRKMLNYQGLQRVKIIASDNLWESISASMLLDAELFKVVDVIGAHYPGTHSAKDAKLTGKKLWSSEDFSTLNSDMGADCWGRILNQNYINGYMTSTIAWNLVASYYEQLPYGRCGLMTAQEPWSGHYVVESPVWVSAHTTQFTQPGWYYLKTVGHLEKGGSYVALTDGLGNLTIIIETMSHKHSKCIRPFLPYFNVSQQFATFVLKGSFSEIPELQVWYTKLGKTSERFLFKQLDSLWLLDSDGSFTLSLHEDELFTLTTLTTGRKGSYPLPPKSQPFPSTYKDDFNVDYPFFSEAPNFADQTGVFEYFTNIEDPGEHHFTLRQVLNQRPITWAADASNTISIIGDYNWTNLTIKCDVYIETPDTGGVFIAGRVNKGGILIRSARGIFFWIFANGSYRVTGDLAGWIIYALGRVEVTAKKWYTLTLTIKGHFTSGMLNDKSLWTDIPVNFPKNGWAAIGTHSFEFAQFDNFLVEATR
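Live 145M-Twi cells (Twitcher mouse brain-derived, GALC-null) stably expressing human GALC-G270D, with a wild-type GALC line, were compound-treated. Residual GALC activity was then read as fluorescence from 0.1 mM final HMU-β-gal at pH 5.2; higher signal means activation.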
* = called active by the depositor; i = inactive; . = not tested or not shown; [ ] = remark or other dose. Most compounds without a hit are left out; they make up all but 1.3% or so of the library. Calls come from the whole dose curve; as a rule, active = well fitted curve in the direction sought with a large enough effect; inconclusive = small, poorly fitted or top-dose-only effect, or another doubt; inactive = no such curve, though single readings can be large; an effect the other way counts as inactive or inconclusive. Potency is the fitted concentration of half-maximal effect.

SMILES	FH mod	HTT prom inh	HTT-AS act	GALC G270D up
CN1CCc2cc(Cl)c(O)cc2[C@H]2c3ccccc3CC[C@@H]21	0%[53.3 µM]	-5%	-11%	i
COc1ccc(NC(C)=O)cc1NC(=O)c1cccn(Cc2ccccc2)c1=O	12%	-12%	10%	i
COc1ccc(-c2nc(CSCC(=O)N3CCN(c4ccc(F)cc4)CC3)c(C)o2)cc1	-14%	13µM*	-51%	i
COc1ccc(NC(=O)c2cccn(Cc3ccc(Cl)cc3)c2=O)c(OC)c1	3%	13µM*	-50%	i
CCCN1CCc2cc(O)cc3c2[C@H]1Cc1ccc(O)c(O)c1-3	14µM*	.	.	.
CCOc1ccc(NC(=O)c2cccn(Cc3cccc(Cl)c3)c2=O)cc1	-18%	16µM*	-34%	i
CN1CCc2cc(O)cc3c2[C@H]1Cc1ccc(O)c(O)c1-3	14µM*	.	.	.
Cc1cc(NC(=O)c2cccn(Cc3cccc(Cl)c3)c2=O)no1	6%	-9%	-14%	i
NCc1cc(=O)[nH]o1	-3%[53.3 µM]	.	.	.
c1ccc2c(N3CCNCC3)cccc2c1	-5%[53.3 µM]	.	.	.
Oc1ccc([C@H]2CNCc3c2ccc(O)c3O)cc1O	31µM*	0%	-8%	i
CC(=O)c1cccc(NC(=O)c2cccn(Cc3cccc(C)c3)c2=O)c1	-25%	-21%	-16%	i
Cc1ccc(-n2c(/C=C\c3ccc(F)c(F)c3)nc3ccccc3c2=O)c(C)c1	5%	7.1µM*	-32%	i
CC1=CC(=O)[C@@H](O)[C@]2(C)C3[C@@H](O)[C@@H]4OC(=O)[C@@H]([C@H]4C)[C@]3(C)C(=O)[C@H](O)[C@@H]12 (some centres not stated)	-1%[53.3 µM]	.	.	.
N#Cc1cc2c(nc1SCC(=O)Nc1ccc(OC(F)(F)F)cc1)C1CCN2CC1	-13%	28µM*	-51%	i
O=C(CCc1nc(C2=CCN(Cc3cccc(Cl)c3)CC2)no1)Nc1ccccc1F	-18%	-33%	-13%	i
